# Biological target: PEG-3 (UniProt Q6IN02)
# Experiment: Peg3 promoter luciferase inhibitors, potency, dose response, cell-based, HeLa, CREF/GAPDH counter-screen panel (AID 624167)
# Conditions: CREF/GAPDH counter-screens; HeLa PEG-Prom luciferase reporter, overnight, run 1, dose range 1, at 100 µM (top of the series) unless noted
# Sequence of PEG-3 (Q6IN02 whole entry, looked up): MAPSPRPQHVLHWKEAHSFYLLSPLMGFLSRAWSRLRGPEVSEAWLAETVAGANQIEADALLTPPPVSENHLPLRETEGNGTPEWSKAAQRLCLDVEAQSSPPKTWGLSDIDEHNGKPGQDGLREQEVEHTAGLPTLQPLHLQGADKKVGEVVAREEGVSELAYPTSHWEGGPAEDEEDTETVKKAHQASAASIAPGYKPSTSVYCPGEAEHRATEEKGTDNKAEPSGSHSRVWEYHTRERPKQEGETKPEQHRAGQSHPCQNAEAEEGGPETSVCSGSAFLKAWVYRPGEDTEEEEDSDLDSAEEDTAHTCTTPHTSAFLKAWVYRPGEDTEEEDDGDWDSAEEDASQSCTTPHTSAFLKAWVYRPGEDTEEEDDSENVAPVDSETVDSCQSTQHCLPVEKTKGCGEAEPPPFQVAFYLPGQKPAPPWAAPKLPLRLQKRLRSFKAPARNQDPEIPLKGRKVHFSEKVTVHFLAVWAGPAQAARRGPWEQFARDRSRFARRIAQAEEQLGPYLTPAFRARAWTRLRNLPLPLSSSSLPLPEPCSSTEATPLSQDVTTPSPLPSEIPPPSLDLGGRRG
row,SMILES,inhibition [%]
1,O=C(O)c1ccc(N/N=C/c2ccc3nccnc3c2)cc1,101
2,O=C(Nc1nc2cc3c(cc2s1)OCCO3)c1ccco1,97.8
3,CCOc1ccc2c(ccc(/C=C/c3cc(C)c4cccnc4c3O)[n+]2C)c1,101
4,O=C(c1ccco1)N1CCN(C(c2ccccc2Cl)c2nnnn2Cc2cccs2)CC1 (stereo not drawn),63
5,CC(=O)N1CCCC(c2cc(C(=O)Nc3ccccc3)no2)C1 (stereo not drawn),100
6,O=C(N/N=C/c1c(O)ccc2ccccc12)c1ccc(CO)nc1,51.6
7,CN=c1scc(-c2ccccc2F)n1/N=C/c1ccc[nH]1,98.7
8,Cc1nc(-c2ccc(NC(=O)c3ccco3)cc2)cs1,98.9
9,O=C(O)c1ccc(CN2C(=O)c3cccc4c([N+](=O)[O-])ccc(c34)C2=O)cc1,99
10,COc1cc(/C=C2\SC(=Nc3ccccc3OC)NC2=O)ccc1O,-37
11,Cc1cc(/C=N/Nc2ncnc(N)c2[N+](=O)[O-])c(C)n1-c1ccccc1,93.6
12,Cc1cc(C)c(C)c(S(=O)(=O)N2CCN(C(=O)c3cc(=O)[nH]c4ccccc34)CC2)c1C,82.1
13,CN(C)c1ccc(/C=C/c2ccc3c4ccccc4ccc3[n+]2-c2ccccc2)cc1,99.3
14,Clc1ccccc1/C=C/c1nc(-c2ccccn2)no1,87.3
15,Cc1cc(C2=NNC(=NC3CC3)SC2)c(C)n1-c1ccccc1F,98
16,CN(C(=O)COC(=O)/C=C/c1cccc([N+](=O)[O-])c1)C1CCS(=O)(=O)C1 (stereo not drawn),47.5
17,CC(C)CCCCCCCCCCCCC(=O)NCC(=O)NC1C(O)C(O)C(Nc2ncnc3nc[nH]c23)OC1C(O)CO (stereo not drawn),102
18,COC(CNC(=O)c1ccc2c3c(onc13)-c1ccccc1C2=O)OC,102
19,CCCC(=O)NC(c1ccc(Cl)cc1)c1ccc2cccnc2c1O (stereo not drawn),99.9

# Biological target: PEG-3 (UniProt Q6IN02)
# Experiment: as above
# Conditions: CREF/GAPDH counter-screens; HeLa PEG-Prom luciferase reporter, overnight, run 2, dose range 1, at 100 µM (top of the series) unless noted
row,SMILES,inhibition
1,CCOc1ccc(OCc2cccc(C(=O)O)c2)cc1,91.5%
2,O=C(O)c1ccc(N/N=C/c2ccc3c(c2)OCO3)cc1,102%
3,COc1ccc(C(=O)NNC(=O)c2ccccn2)cc1,95.9%
4,CN(C)S(=O)(=O)c1ccc(-c2csc(N/N=C/c3ccc(O)cc3)n2)cc1,101%
5,O=C(Nc1ccccc1C(=O)Nc1nnc(C(F)(F)F)s1)c1ccccc1,88.8%
6,C/C(=N\NC(=O)c1cc(C2CC2)nc2ccccc12)c1ccc(O)cc1O,61.4%
7,COc1cc(NS(C)(=O)=O)ccc1Nc1c2ccccc2nc2ccccc12,99.2%
8,CC1CCCN(c2ncnc3c2cnn3-c2ccc(Cl)cc2)C1 (stereo not drawn),98%
9,Cc1ccc(-c2nc(-c3ccccn3)no2)cc1Cl,95.2%
10,COc1ccc(CCN2C(=O)C=CC2=O)cc1OC,101%
11,Cc1cc(Br)ccc1NC(=O)CNC(=O)Cn1ncc(Cl)c(Cl)c1=O,94.5%
12,CN(C)c1ccc(/C=C2\SC(=O)N(CCc3nnc(N)s3)C2=O)cc1,77.4%
13,Cc1oc(-c2ccc3c(c2)OCCO3)cc1C(=O)O,99.2%
14,O=C(NC(=O)c1ccccc1)Nc1ccccn1,94%
15,O=C(COc1ccc(Cl)cc1Cl)Nc1ccccn1,98.4%
16,O=C(CCl)N1c2ccccc2Sc2ccc3ccccc3c21,101%
17,Cc1nc(SCC(=O)Nc2nc3ccccc3s2)c(C#N)c(C)c1C,89%
18,CC(=O)NC(c1ccc(N(C)C)cc1)c1cc(Cl)c2cccnc2c1O (stereo not drawn),88.8%
19,CCC(c1ccc(O)c(O)c1)C(CC)c1ccc(O)c(O)c1 (stereo not drawn),101%
20,CCSc1nc2ccccc2n1C(=O)/C=C\c1ccc(OC)c(OC)c1,95.2%

row,SMILES,inhibition
1,O=C(O)c1ccc(N/N=C/c2ccc3nccnc3c2)cc1,102%
2,O=C(Nc1nc2cc3c(cc2s1)OCCO3)c1ccco1,95.5%
3,CCOc1ccc2c(ccc(/C=C/c3cc(C)c4cccnc4c3O)[n+]2C)c1,99.4%
4,O=C(c1ccco1)N1CCN(C(c2ccccc2Cl)c2nnnn2Cc2cccs2)CC1 (stereo not drawn),44.9%
5,CC(=O)N1CCCC(c2cc(C(=O)Nc3ccccc3)no2)C1 (stereo not drawn),90.2%
6,O=C(N/N=C/c1c(O)ccc2ccccc12)c1ccc(CO)nc1,60.4%
7,CN=c1scc(-c2ccccc2F)n1/N=C/c1ccc[nH]1,99.8%
8,Cc1nc(-c2ccc(NC(=O)c3ccco3)cc2)cs1,99.3%
9,O=C(O)c1ccc(CN2C(=O)c3cccc4c([N+](=O)[O-])ccc(c34)C2=O)cc1,100%
10,COc1cc(/C=C2\SC(=Nc3ccccc3OC)NC2=O)ccc1O,"89.3% [run 2, dose range 1, at 25 µM]"
11,Cc1cc(/C=N/Nc2ncnc(N)c2[N+](=O)[O-])c(C)n1-c1ccccc1,87%
12,Cc1cc(C)c(C)c(S(=O)(=O)N2CCN(C(=O)c3cc(=O)[nH]c4ccccc34)CC2)c1C,83.8%
13,CN(C)c1ccc(/C=C/c2ccc3c4ccccc4ccc3[n+]2-c2ccccc2)cc1,98.8%
14,Clc1ccccc1/C=C/c1nc(-c2ccccn2)no1,96.5%
15,Cc1cc(C2=NNC(=NC3CC3)SC2)c(C)n1-c1ccccc1F,102%
16,CN(C(=O)COC(=O)/C=C/c1cccc([N+](=O)[O-])c1)C1CCS(=O)(=O)C1 (stereo not drawn),44.7%
17,CC(C)CCCCCCCCCCCCC(=O)NCC(=O)NC1C(O)C(O)C(Nc2ncnc3nc[nH]c23)OC1C(O)CO (stereo not drawn),98.2%
18,COC(CNC(=O)c1ccc2c3c(onc13)-c1ccccc1C2=O)OC,102%
19,CCCC(=O)NC(c1ccc(Cl)cc1)c1ccc2cccnc2c1O (stereo not drawn),98.7%

# — PubChem BioAssay
